Results taken from ChEMBL document CHEMBL1961873, “Compounds: GSK PKIS; Assays: Nanosyn kinase panel” (2012).

What follows are compounds tested against Hepatocyte growth factor receptor (Homo sapiens) (UniProt P08581). Settings: at 1 µM.
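Note: each value is an averaged inhibition figure for MET, taken as the mean across measurements.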

Hepatocyte growth factor receptor (Homo sapiens), sequence (P08581 whole entry): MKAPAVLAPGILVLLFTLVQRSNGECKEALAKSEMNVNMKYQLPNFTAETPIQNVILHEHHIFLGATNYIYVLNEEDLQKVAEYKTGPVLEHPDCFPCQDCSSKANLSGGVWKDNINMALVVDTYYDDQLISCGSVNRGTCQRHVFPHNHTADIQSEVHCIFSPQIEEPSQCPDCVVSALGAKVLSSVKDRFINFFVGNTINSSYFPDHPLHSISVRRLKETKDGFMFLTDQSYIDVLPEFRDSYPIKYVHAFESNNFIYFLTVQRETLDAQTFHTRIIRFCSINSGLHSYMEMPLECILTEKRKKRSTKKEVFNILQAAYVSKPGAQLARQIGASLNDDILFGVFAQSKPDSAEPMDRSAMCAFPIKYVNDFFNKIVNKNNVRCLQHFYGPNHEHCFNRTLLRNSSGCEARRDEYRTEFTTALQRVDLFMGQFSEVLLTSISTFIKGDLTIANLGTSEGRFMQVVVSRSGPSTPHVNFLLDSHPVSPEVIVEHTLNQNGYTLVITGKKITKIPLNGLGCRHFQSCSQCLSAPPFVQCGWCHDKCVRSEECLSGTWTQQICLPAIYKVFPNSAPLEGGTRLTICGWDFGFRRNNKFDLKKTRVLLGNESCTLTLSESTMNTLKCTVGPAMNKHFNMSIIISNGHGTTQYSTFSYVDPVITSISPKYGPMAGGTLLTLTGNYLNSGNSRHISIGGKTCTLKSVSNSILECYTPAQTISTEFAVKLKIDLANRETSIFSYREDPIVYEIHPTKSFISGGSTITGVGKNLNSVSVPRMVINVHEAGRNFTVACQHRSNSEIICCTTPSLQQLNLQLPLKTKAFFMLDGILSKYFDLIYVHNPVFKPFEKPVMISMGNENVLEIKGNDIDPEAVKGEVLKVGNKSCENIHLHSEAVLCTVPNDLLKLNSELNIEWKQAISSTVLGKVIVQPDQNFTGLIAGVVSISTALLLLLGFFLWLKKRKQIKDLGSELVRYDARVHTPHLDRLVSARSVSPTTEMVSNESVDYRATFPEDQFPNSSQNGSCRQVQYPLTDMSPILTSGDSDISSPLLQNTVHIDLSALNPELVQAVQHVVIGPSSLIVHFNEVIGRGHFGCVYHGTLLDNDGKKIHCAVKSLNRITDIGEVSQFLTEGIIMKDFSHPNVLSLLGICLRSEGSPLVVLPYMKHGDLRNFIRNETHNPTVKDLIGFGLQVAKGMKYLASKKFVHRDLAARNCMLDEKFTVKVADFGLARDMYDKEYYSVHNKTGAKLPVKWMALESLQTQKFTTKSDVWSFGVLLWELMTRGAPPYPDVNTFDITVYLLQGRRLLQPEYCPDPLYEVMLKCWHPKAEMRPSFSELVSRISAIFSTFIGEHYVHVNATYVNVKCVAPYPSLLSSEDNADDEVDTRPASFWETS

Going from COc1cccc(-n2ncc3c(N/N=C/c4ccc(C)cc4)ncnc32)c1 to COc1cc(/C=N/Nc2ncnc3c2cnn3C(C)C)ccc1O, the inhibition falls from 7.4% to 5.86%.

First: COc1cc2ncnc(Nc3ccc4c(cnn4Cc4ccccc4)c3)c2cc1OC
Second: CN(C)c1cc2c(Nc3ccc4c(cnn4Cc4ccccc4)c3)ncnc2cn1
The inhibition of the first is higher: 4.07% for the first, 0.45% for the second.

Compared with Cc1ccc(NC(=O)CC2CC2)cc1-c1ccc(C(=O)NCC2CC2)cc1, Cc1ccc2c(c1)/C(=N/Nc1ccc(S(N)(=O)=O)cc1)C(=O)N2 is lower in inhibition: 9% for the first, 4.08% for the second.

Compared with COc1ccc2ncnc(Nc3ccc(OCc4ccccc4)cc3)c2c1, c1ccc(Cc2nc3ccc(Nc4ncnc5ccccc45)cc3[nH]2)cc1 is higher in inhibition: 2.39% for the first, 7.9% for the second.

Going from Nc1nccc(-c2c(-c3ccc(F)cc3)ncn2CCCN2CCOCC2)n1 to Cc1nc(-c2ccccc2)n2nc(NCCCN3CCOCC3)ncc12, the inhibition falls from 5.4% to 0.32%.

First: CN(C)C(=O)O[C@@H]1CN[C@@H](C#Cc2cc3ncnc(Nc4ccc(OCc5cccc(F)c5)c(Cl)c4)c3s2)C1
Second: CN(C)C(=O)O[C@H]1CN[C@H](C#Cc2cc3ncnc(Nc4ccc(OCc5cccc(F)c5)c(Cl)c4)c3s2)C1
The inhibition of the first is lower: 0.32% for the first, 6.26% for the second.

Going from Cc1cc(O)cc(C)c1/C=C/c1cncc(C(=O)N(C)C)c1 to Cc1cc(-c2ccccn2)cc(C)c1/C=C/c1cncc(-c2nn[nH]n2)c1, the inhibition falls from 10.9% to 4.32%.

Compared with Oc1cccc(-c2nc(-c3ccccc3)[nH]c2-c2ccncc2)c1, OCc1ccc(-c2nc(-c3ccccn3)c(-c3ccc4c(c3)OCO4)[nH]2)cc1 is lower in inhibition: 11.1% for the first, 8.92% for the second.

Going from CCn1c(-c2nonc2N)nc2ccc(F)cc21 to CCOc1nccc2c1nc(-c1nonc1N)n2CC, the inhibition rises from 9.65% to 11.2%.

Compared with Cc1ccc2c(-c3ccnc(Nc4ccc5c(c4)OCCO5)n3)c(-c3ccc(C(F)(F)F)cc3)nn2n1, Cc1ccc2c(-c3ccnc(Nc4cccc(C(F)(F)F)c4)n3)c(-c3ccccc3)nn2n1 is higher in inhibition: 1.74% for the first, 10.4% for the second.

Compared with N#Cc1c(NC(=O)c2ccccc2F)sc2c1CCCC2, O=C1Nc2ccccc2/C1=C/Nc1ccc2[nH]c(=O)[nH]c2c1 is higher in inhibition: 4.86% for the first, 14.8% for the second.

Going from Nc1ccc(C#Cc2cncnc2Nc2ccc(OCc3cccc(F)c3)c(Cl)c2)cc1 to O=S(=O)(CCOCc1ccc(-c2ccc3ncnc(Nc4ccc(OCc5cccc(F)c5)c(Cl)c4)c3c2)o1)c1ccccc1, the inhibition rises from 3.8% to 8.46%.

Compared with CN(c1ccc(NC(=O)Nc2ccc(OC(F)(F)F)cc2)cc1)c1ccnc(Nc2cccc(S(N)(=O)=O)c2)n1, COc1ccc(-c2nn3ncccc3c2-c2ccnc(Nc3cccc(C(F)(F)F)c3)n2)cc1 is lower in inhibition: 64.9% for the first, 12.1% for the second.

Going from COC(=O)c1ccc2c(c1)C(=Cc1cc(Br)c(O)c(Br)c1)C(=O)N2 to NS(=O)(=O)c1ccc(Nc2cc(-c3cccc(O)c3)n[nH]2)cc1, the inhibition falls from 8.25% to 2.36%.

First: CC(C)c1ccc(Nc2nccc(-c3cnn4ncccc34)n2)cc1
Second: COc1cc(Nc2nccc(-c3cnn4ncccc34)n2)cc(OC)c1
The inhibition of the first is lower: 13.5% for the first, 14.4% for the second.

First: CCCN1CCCC(c2ccc(Nc3nc(Nc4cc(F)ccc4C(N)=O)c4cc[nH]c4n3)c(OC)c2)C1 (stereo not drawn)
Second: CCS(=O)(=O)c1ccc(OC)c(Nc2nccc(N(C)c3ccc4c(C)n[nH]c4c3)n2)c1
The inhibition of the first is higher: 20.6% for the first, 5.71% for the second.

CCn1c(-c2nonc2N)nc2c(C#CC(C)(C)O)nc(OCCNC)cc21 showed an inhibition of 0.4%.
